Assay results as given in PubChem BioAssay AID1159580 (chemical genetic matrix, 2015).
The campaign covered roughly 5,500 compounds. About 2,000 (36%) were called active. Inconclusive results (about 18%) are left out. No stated cut-off is given here; in the data, active means normalized growth mostly below about 0.91 (no sharp cut-off); inconclusive means no clear call, values can overlap the other calls; inactive means mostly above about 0.92. The list shows a part of the results.

Assay: chemical genetic growth profiling, strain panel (AID 1159580);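 further: tested at 20 µM; growth read once vehicle control cultures reached saturation at 30 °C; 1 = growth at the plate median or of vehicle wells; lower values mean less growth of the strain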
Settings: growth OD

Measured: normalized growth

O=C(Oc1cc(O)cc2c1C[C@@H](OC(=O)c1cc(O)c(O)c(O)c1)[C@@H](c1cc(O)c(O)c(O)c1)O2)c1cc(O)c(O)c(O)c1
inactive: S. cerevisiae deletion strains, locus YJL187C, strain SWE1, hits give low values 1.02 | S. cerevisiae deletion strains, locus YJR066W, strain TOR1, hits give low values 0.949 | S. cerevisiae deletion strains, locus YKL009W, strain mrt4, hits give low values 1.02 | S. cerevisiae deletion strains, locus YKL068W, hits give low values 0.985 | S. cerevisiae deletion strains, locus YKL085W, strain MDH1 (second series), hits give low values 1.03 | S. cerevisiae deletion strains, locus YKL085W, strain MDH1, hits give low values 1.03 | S. cerevisiae deletion strains, locus YKL160W, strain elf1, hits give low values 1.01 | S. cerevisiae deletion strains, locus YKR026C, strain gcn3, hits give low values 0.984 | S. cerevisiae deletion strains, locus YKR091W, strain srl3, hits give low values 1.01 | S. cerevisiae deletion strains, locus YLL001W, strain dnm1, hits give low values 1.01 | S. cerevisiae deletion strains, locus YLL026W, hits give low values 1.01 | S. cerevisiae deletion strains, locus YLL041C, strain sdh2, hits give low values 1.01 | S. cerevisiae deletion strains, locus YLR027C, strain aat2, hits give low values 0.996 | S. cerevisiae deletion strains, locus YLR102C, strain apc9, hits give low values 0.948 | S. cerevisiae deletion strains, locus YLR113W, strain HOG1, hits give low values 1.06 | S. cerevisiae deletion strains, locus YLR221C, strain rsa3, hits give low values 1.03 | S. cerevisiae deletion strains, locus YLR258W, strain gsy2, hits give low values 1.01 | S. cerevisiae deletion strains, locus YLR262C, strain YPT6 (second series), hits give low values 1.01 | S. cerevisiae deletion strains, locus YLR320W, strain mms22, hits give low values 1.04 | S. cerevisiae deletion strains, locus YLR342W, strain FKS1, hits give low values 1.04 | S. cerevisiae deletion strains, locus YLR357W, strain rsc2, hits give low values 1.01 | S. cerevisiae deletion strains, locus YLR370C, strain arc18, hits give low values 1.01 | S. cerevisiae deletion strains, locus YLR384C, strain iki3, hits give low values 0.998 | S. cerevisiae deletion strains, locus YML120C, strain ndi1, hits give low values 1.01 | S. cerevisiae deletion strains, locus YMR078C, strain ctf18, hits give low values 0.938 | S. cerevisiae deletion strains, locus YMR125W, strain sto1, hits give low values 0.985 | S. cerevisiae deletion strains, locus YMR129W, hits give low values 1.01 | S. cerevisiae deletion strains, locus YMR205C, strain PFK2, hits give low values 1.02 | S. cerevisiae deletion strains, locus YMR231W, strain pep5, hits give low values 0.981 | S. cerevisiae deletion strains, locus YNL071W, strain lat1, hits give low values 1.02 | S. cerevisiae deletion strains, locus YNL183C, strain NPR1, hits give low values 0.943 | S. cerevisiae deletion strains, locus YNL209W, strain ssb2, hits give low values 0.991 | S. cerevisiae deletion strains, locus YNL248C, strain rpa49, hits give low values 1.03 | S. cerevisiae deletion strains, locus YNL250W, strain rad50, hits give low values 0.953 | S. cerevisiae deletion strains, locus YNL271C, strain bni1, hits give low values 0.941 | S. cerevisiae deletion strains, locus YNL298W, strain CLA4, hits give low values 0.948 | S. cerevisiae deletion strains, locus YNL307C, strain MCK1, hits give low values 0.915 | S. cerevisiae deletion strains, locus YNL322C, strain KRE1 (second series), hits give low values 1.01 | S. cerevisiae deletion strains, locus YNR049C, strain mso1, hits give low values 1.03 | S. cerevisiae deletion strains, locus YOL012C, strain htz1 0.207 | S. cerevisiae deletion strains, locus YOR001W, strain rrp6, hits give low values 1.02 | S. cerevisiae deletion strains, locus YOR070C, strain gyp1, hits give low values 1 | S. cerevisiae deletion strains, locus YOR080W, strain dia2, hits give low values 1.02 | S. cerevisiae deletion strains, locus YOR083W, strain WHI5, hits give low values 0.999 | S. cerevisiae deletion strains, locus YOR106W, strain vam3, hits give low values 0.989 | S. cerevisiae deletion strains, locus YOR231W, strain MKK1, hits give low values 1.02 | S. cerevisiae deletion strains, locus YOR265W, strain rbl2, hits give low values 1.02 | S. cerevisiae deletion strains, locus YOR270C, strain vph1, hits give low values 1.06 | S. cerevisiae deletion strains, locus YOR290C, strain snf2, hits give low values 0.988 | S. cerevisiae deletion strains, locus YOR316C, strain cot1, hits give low values 0.947 | S. cerevisiae deletion strains, locus YPL051W, strain arl3, hits give low values 1 | S. cerevisiae deletion strains, locus YPL078C, strain atp4, hits give low values 0.983 | S. cerevisiae deletion strains, locus YPL106C, strain sse1, hits give low values 1.01 | S. cerevisiae deletion strains, locus YPL240C, strain hsp82, hits give low values 1.01 | S. cerevisiae deletion strains, locus YPL256C, strain CLN2, hits give low values 1.07 | S. cerevisiae deletion strains, locus YPR119W, strain clb2, hits give low values 0.972 | S. cerevisiae deletion strains, locus YPR141C, strain kar3, hits give low values 0.974
active: S. cerevisiae deletion strains, locus YJR043C, strain POL32, hits give low values 0.13 | S. cerevisiae deletion strains, locus YKR001C, strain vps1, hits give low values 0.599 | S. cerevisiae deletion strains, locus YLR039C, strain RIC1, hits give low values 0.233 | S. cerevisiae deletion strains, locus YLR058C, strain SHM2, hits give low values 0.141 | S. cerevisiae deletion strains, locus YLR268W, strain sec22, hits give low values 0.414 | S. cerevisiae deletion strains, locus YLR330W, strain CHS5, hits give low values 0.613 | S. cerevisiae deletion strains, locus YLR342W, strain FKS1 (second series), hits give low values 0.198 | S. cerevisiae deletion strains, locus YLR371W, strain rom2, hits give low values 0.602 | S. cerevisiae deletion strains, locus YLR418C, strain cdc73, hits give low values 0.341 | S. cerevisiae deletion strains, locus YML016C, strain PPZ1, hits give low values 0.083 | S. cerevisiae deletion strains, locus YML032C, strain rad52, hits give low values 0.857 | S. cerevisiae deletion strains, locus YML124C, strain tub3, hits give low values 0.824 | S. cerevisiae deletion strains, locus YMR223W, strain ubp8, hits give low values 0.666 | S. cerevisiae deletion strains, locus YMR307W, strain GAS1, hits give low values 0.448 | S. cerevisiae deletion strains, locus YNL067W, strain RPL9B, hits give low values 0.366 | S. cerevisiae deletion strains, locus YNL233W, strain BNI4, hits give low values 0.455 | S. cerevisiae deletion strains, locus YNR052C, strain pop2, hits give low values 0.436 | S. cerevisiae deletion strains, locus YOL147C, strain pex11, hits give low values 0.779 | S. cerevisiae deletion strains, locus YOR061W, strain CKA2, hits give low values 0.218 | S. cerevisiae deletion strains, locus YOR069W, strain VPS5, hits give low values 0.182 | S. cerevisiae deletion strains, locus YOR136W, strain idh2, hits give low values 0.795 | S. cerevisiae deletion strains, locus YOR144C, strain elg1, hits give low values 0.814 | S. cerevisiae deletion strains, locus YOR184W, strain ser1, hits give low values 0.445 | S. cerevisiae deletion strains, locus YPL055C, strain LGE1, hits give low values 0.139 | S. cerevisiae deletion strains, locus YPR163C, strain tif3, hits give low values 0.87 | S. cerevisiae deletion strains, locus YPR167C, strain met16, hits give low values 0.847 | S. cerevisiae deletion strains, strain wtn01, hits give low values 0.433 | S. cerevisiae strains, strain wild type, hits give low values 0.0757
